Nrf2 inh = inhibitors of Nrf2 signaling | A549 ARE-Fluc reporter, luciferase luminescence, 18-24 h | Potency, µM (doses to about 46 µM), without a hit: top-dose activity change, negative = inhibition, hits mostly inhibitors | 2.1% of 360,000 active; note: % is set by controls: 0 for no effect and ±100 for the full control effect; nearly all actives have a fitted effect of over 60% in size
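A549 ARE_Fluc cells, 5000/well, 5% FBS OPTI-MEM; compounds in dose-response, 18-24 h at 37 °C/5% CO2; CellTiter-Fluor viability read (Ex 405/Em 525), then BugLite luciferase luminescence = Nrf2 activity.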
Nrf2 activator = Nrf2 pathway activation. 0.31% of 410,000 active. AREc32 ARE-luciferase reporter (MCF7-derived line), luminescence, 24 h. Potency, µM (doses to about 46.1 µM), for the others: at the highest dose activation, most hits filed as activators; note: % of control where 0% means no effect; nearly all actives have a fitted effect of over 65% in size
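AREc32_Fluc, 1000 cells/well, OPTI-MEM + 5% FBS, o/n 37 deg C 5% CO2; 23 nL cpd by pin tool, 24 hr; Steady-Glo 30 min RT, luminescence.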
ATXN2 expr inh = inhibitors of ATXN2 expression; HEK-293 ATXN2-luciferase reporter, luminescence, 24 h; Potency, µM (highest dose often 57 µM), without a hit: top-dose activity change, negative = inhibition, usual class: inhibitors; 0.72% of 360,000 active; AID 1745845; note: % is set by controls: 0 for no effect and ±100 for the full control effect; nearly all actives have a fitted effect of over 55% in size
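qHTS (up to 57 uM final) was run with 24 h compound exposure of reporter cells at 37 °C. Each well was multiplexed: SteadyGlo luminescence measured ATXN2-luciferase expression after a fluorogenic Gly-Phe-AFC viability readout (25 uM final).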
S2 tox = viability counter-screen for ATXN expression inhibitors; S2 cells (HEK-293 line with an ATXN2-luciferase reporter) viability, CellTiter-Fluor protease fluorescence, 24 h; Potency, µM (doses to about 56.7 µM), most hits filed as cytotoxic; 0.49% of 400,000 active; AID 651635; note: nearly all actives have a fitted effect of over 40% in size
A549 tox-1 = counter-screen for Nrf2 inhibitors: cytotoxicity in A549 cells; A549 ARE-Fluc cells, CellTiter-Fluor viability, 18-24 h; Potency, µM (titrated, usually from 46 µM), for the others: top-dose activity change, negative = cytotoxicity, actives largely listed as inhibitors; 0.16% of 390,000 active; AID 504648; note: % is set by controls: 0 for no effect and ±100 for the full control effect
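A549 ARE_Fluc cells in 5% FBS OPTI-MEM were exposed to compounds in concentration-response for 18-24 h at 37 deg C. Viability was read by CellTiter-Fluor fluorescence (Ex 405/Em 525) after 30 min, before the luciferase read.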
FLuc counter 3 = firefly luciferase inhibition, Nrf2 hit validation; shares compounds with Nrf2 inh; purified firefly luciferase, luminescence inhibition; Potency, µM (titrated, usually from 57.5 µM), without a hit: top-dose activity change, negative = inhibition, hits mostly inhibitors; 4% of 1,400 active; note: % is set by controls: 0 for no effect and ±100 for the full control effect; nearly all actives have a fitted effect of over 65% in size
Target sequence (P08659 whole entry, looked up): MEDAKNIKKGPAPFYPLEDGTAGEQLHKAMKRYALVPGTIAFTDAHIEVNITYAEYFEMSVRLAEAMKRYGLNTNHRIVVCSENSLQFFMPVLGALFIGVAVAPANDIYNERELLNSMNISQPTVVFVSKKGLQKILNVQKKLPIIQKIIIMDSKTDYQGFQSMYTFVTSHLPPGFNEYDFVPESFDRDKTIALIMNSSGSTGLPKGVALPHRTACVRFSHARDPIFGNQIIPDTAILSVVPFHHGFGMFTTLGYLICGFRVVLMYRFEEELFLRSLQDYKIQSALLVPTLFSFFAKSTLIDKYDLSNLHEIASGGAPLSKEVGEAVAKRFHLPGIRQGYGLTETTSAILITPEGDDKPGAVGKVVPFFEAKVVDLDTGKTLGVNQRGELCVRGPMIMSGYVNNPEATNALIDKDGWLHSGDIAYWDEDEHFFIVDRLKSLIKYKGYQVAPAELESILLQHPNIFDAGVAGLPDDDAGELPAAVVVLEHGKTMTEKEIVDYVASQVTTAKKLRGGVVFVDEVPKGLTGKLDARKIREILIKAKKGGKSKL
A549 tox-2 = counter-screen for Nrf2 inhibitors: cytotoxicity in A549 ARE cells. A549 ARE-Fluc cells, cytotoxicity counterscreen. shares compounds with Nrf2 inh. Potency, µM (top dose mostly 46.1 µM), for inactives: at the top dose activity change, negative = cytotoxicity, usual class: inhibitors. AID 720523. 2% of 1,400 active;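 note: cells exposed to compounds for 18 to 24 hours; % is set by controls: 0 for no effect and ±100 for the full control effect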
ARE-Fluc inh = Nrf2 inhibition confirmed, A549 ARE-luciferase; shares compounds with Nrf2 inh; A549 ARE-firefly luciferase reporter, luminescence; Potency, µM (highest dose often 46.1 µM), inactives show at the highest dose activity change, negative = inhibition, hits mostly inhibitors; AID 720524; 74% of 1,400 active; note: % is set by controls: 0 for no effect and ±100 for the full control effect; nearly all actives have a fitted effect of over 65% in size
The depositor's hits bear a star; i = inactive; ? = inconclusive; . = no result shown. Compounds with a hit are over-represented: about 2.9% of the library has one in this group of screens. Calls come from the whole dose curve; as a rule, active = well fitted curve in the direction sought with a large enough effect; inconclusive = small, poorly fitted or top-dose-only effect, or another doubt; inactive = no such curve, though single readings can be large; an effect the other way counts as inactive or inconclusive. Potency is the fitted concentration of half-maximal effect.

SMILES | Nrf2 inh | Nrf2 activator | ATXN2 expr inh | S2 tox | A549 tox-1 | FLuc counter 3 | A549 tox-2 | ARE-Fluc inh
C=CC[n+]1c(/C=C2\C=Cc3cc(C)ccc3N2CC)ccc2ccccc21 | 4.6µM* | -1% | . | 7.9µM* | ? | -27% | 15µM* | 2.3µM*
Cc1c(C(=O)N2CCCC2)sc2ncnc(NCCc3ccccn3)c12 | . | . | . | i | . | . | . | .
CC(C)C[C@H](N)c1cn([C@@H](CCCCN)C(=O)N2CCNCC2)nn1 | 1µM* | -3% | 1.6µM* | ? | ? | 0% | 1% | ?
CCOc1ccccc1C(=O)NCC(=O)N1CCN(Cc2ccc3c(c2)OCO3)CC1 | 4.6µM* | 2% | -13% | i | -4% | -1% | -1% | 5.2µM*
COc1ccc(C(=O)C/C(=C\C(=O)c2ccc(C)cc2)c2ccccc2)cc1 | 2.6µM* | 0% | ? | ? | ? | 0% | -27% | 12µM*
O=S(=O)(c1ccccc1)N1CCC(O)(CSc2ccc(Cl)cc2)CC1 | 9.2µM* | 0% | -27% | i | -9% | 3% | -4% | .
CC(=O)NNc1nc(-c2ccccc2)c2cc(Cl)ccc2n1 | . | -1% | . | i | . | . | . | .
Cc1nc2ccc(NS(=O)(=O)c3ccc(F)c(C)c3)cc2[nH]1 | 8.2µM* | -1% | . | i | -2% | -1% | -3% | 5.8µM*
CCCn1c(=O)c(C(=O)NNS(=O)(=O)c2ccc(C)cc2)c(O)c2ccccc21 | ? | 0% | -13% | i | -8% | . | . | .
COc1cc(-c2cnc3ccccc3c2)cc2c1OCCN(C(=O)CCn1nc(C)cc1C)C2 | . | . | . | i | . | . | . | .
CC1CC(C)CN(c2ccc(-n3cnnn3)cc2[N+](=O)[O-])C1 (stereo unspecified) | 10% | 0% | 9% | i | -3% | . | . | .
Nc1nncn1C(=O)c1ccc(Cl)cc1Cl | 1.6µM* | -2% | -27% | i | -1% | -10% | -20% | .
COc1ccc(C2/C=C\CN(S(=O)(=O)CC34CCC(CC3=O)C4(C)C)CC(=O)N2Cc2ccc(F)cc2)cc1 (stereo unspecified) | -7% | . | . | . | -2% | . | . | .
CN(C)S(=O)(=O)c1ccc(Nc2nc(C3CC3)nc3c2nnn3Cc2ccccc2Cl)cc1 | 5.8µM* | 6% | ? | ? | -24% | 2% | -24% | 4.1µM*
COc1ccc(NS(=O)(=O)c2ccc(NC(=O)c3ccc(N(C)S(C)(=O)=O)cc3)cc2)c(OC)c1 | 1.8µM* | 2% | -10% | ? | -14% | -9% | -4% | 2.6µM*
CCCCCCCCCCCCc1ccc(S(=O)(=O)Nc2nncs2)cc1 | . | . | 3% | . | . | . | . | .
COC(=O)C1=C[C@@H](C(=O)OC)C2C3=C(C(=O)[C@@]2(CC(C)C)NC(=O)c2ccccc2)[C@H](C)n2c(=O)n(C)c(=O)n2[C@@H]3C1 (stereo partly specified) | 7% | . | . | . | -1% | . | . | .
COCC(=O)Nc1cc(C(=O)N2CCc3sccc3C2)c2c(c1)nc(-c1ccncc1)n2C | . | . | . | i | . | . | . | .
O=C(NCc1nnc(SCC(=O)N2CCCc3ccccc32)n1-c1ccccc1)c1cccc2ccccc12 | 2.6µM* | 0% | -20% | i | -11% | -1% | -18% | 10µM*
CC1(C)O[C@H]2[C@@H](O1)[C@@H](C(=O)Nc1cc(F)ccc1F)O[C@@H]1OC(C)(C)O[C@@H]12 | ? | 0% | . | . | 1% | . | . | .
COc1cccc(CN(C)C(=O)c2cc(S(=O)(=O)NCc3ccccc3)ccc2C)c1OC | -9% | 0% | -7% | i | -3% | . | . | .
CC1CCCC=CC2CC(OC(=O)CN(C)C)CC2C(O)C=CC(=O)O1 (stereo unspecified) | 0.21µM* | -1% | ? | ? | ? | 1% | ? | 0.41µM*
Cc1cc(=O)[nH]c(N/N=C/c2cc(C)n(CC(F)(F)F)c2C)n1 | 4.1µM* | 1% | . | i | -12% | -7% | -20% | 1.5µM*
COc1cccc(/C=N/n2c(N)c(S(=O)(=O)c3cccs3)c3nc4ccccc4nc32)c1 | ? | 0% | . | . | -2% | . | . | .
C#CCOCCOCCOCCNc1nc(N2CCN(C(=O)Cn3cc(CCCN=C(N)N)nn3)CC2)nc(N2CCN(C(=O)[C@H]([C@@H](C)CC)n3cc(CCCCN)nn3)CC2)n1 | -8% | 0% | -1% | i | -1% | . | . | .
SMILES | Nrf2 inh | Nrf2 activator | ATXN2 expr inh | S2 tox | A549 tox-1 | FLuc counter 3 | A549 tox-2 | ARE-Fluc inh
Cc1cc(=O)oc2cc(OCc3ccc(C(=O)N4CCN(c5ccc([N+](=O)[O-])cc5)CC4)cc3)ccc12 | -30% | -2% | -10% | i | -10% | . | . | .
COc1ccccc1NS(=O)(=O)c1ccc(N/N=C/c2c(C)nn(-c3ccccc3)c2N2CCCC2)c([N+](=O)[O-])c1 | ? | 0% | -13% | i | ? | . | . | .
CC1(C)OC(=O)C2(Cc3cc([N+](=O)[O-])ccc3N3CCCCC32)C(=O)O1 (stereo unspecified) | ? | . | . | . | -17% | . | . | .
CCN(CC)c1ccc(/C=C/c2ccc3ccc(OC)cc3[n+]2CC)cc1 | 4.6µM* | -3% | . | . | ? | -23% | ? | 5.2µM*
CC(=O)c1cn(CCOc2ccccc2C)c2ccccc12 | 4.6µM* | 3% | -5% | ? | 1% | -2% | 5% | 6.5µM*
COc1cc(OC)c(N(C)C(=O)Nc2cn(CC(C)C)c(=O)c3ccccc23)cc1Cl | ? | 1% | -16% | i | -2% | . | . | .
Cc1nn(C)c(C)c1NC(=O)COc1ccc(Cl)cc1Br | 8.2µM* | 0% | -28% | ? | -12% | -10% | -7% | 7.3µM*
CC[C@@]1(c2cccc(C)c2)C(=O)N(C(=O)OC)N1C(=O)OC | ? | 0% | 2% | i | -9% | . | . | .
CC(=O)N1CCCC1c1nc2ccccc2n1Cc1ccccc1C (stereo unspecified) | 3.3µM* | 1% | . | . | ? | 1% | -7% | 18%
Cc1ccc2onc(CC(=O)N(C)c3ccccc3)c2c1 | ? | 1% | 14% | i | -13% | . | . | .
CN(C)Cc1c(C(=O)N/N=C/c2ccccc2OCc2c(F)cccc2Cl)nnn1-c1nonc1N | 3% | 0% | -37% | i | 4% | . | . | .
Cc1ccc(Cn2c(C)c(CNCc3ccc(OC(C)C)cc3)c(C(=O)O)c2C)cc1 | 13% | 1% | -6% | i | -1% | . | . | .
C/C(=N\Nc1nccnc1Cl)c1ccc(O)cc1 | 28% | 23% | 4% | i | -6% | . | . | .
COc1cc(NC(=O)CSc2nc(-c3ccco3)cc(C(F)(F)F)n2)cc(OC)c1OC | 9.2µM* | 0% | . | . | -14% | 5% | -12% | ?
O=C(Nc1cc(S(=O)(=O)N2CCCCC2)ccc1Cl)c1ccccc1NS(=O)(=O)c1ccc(F)cc1 | 3.7µM* | 4% | ? | ? | ? | -26% | ? | 4.6µM*
